Among the data in PubChem BioAssay (NCI) are growth values, retold here.

About 83,000 compounds went through this panel and 20% of them were active in at least one assay; those are over-represented in the sample as a whole.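 Treatment: one concentration, 48 hours, 96-well format. Scoring: percent growth, with anything below 10 considered active.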 A number with no mark means an inactive call. Activity calls are given as the source filed them.

What all share (test): NCI-60 one-dose screen, 48 h (100 = growth as untreated, 0 = no growth, -100 = all killed)
The test system of one assay is HCT-15 colon. Particulars: 10 µM unless noted.
In a further assay the test system is HT29 colon. Particulars: 10 µM unless noted.
For another assay, the system named is SNB-19 CNS. Particulars: 10 µM unless noted.
The test system of another assay is U251 CNS. Particulars: 10 µM unless noted.
The subject of another assay is PC-3 prostate. Particulars: 10 µM unless noted.
The subject of the next assay is SK-MEL-5 melanoma. Particulars: 10 µM unless noted.
The test system of a further assay is UACC-62 melanoma. Particulars: 10 µM unless noted.
The next assay deals with LOX IMVI melanoma. Particulars: 10 µM unless noted.
A further assay has as its system SK-MEL-28 melanoma. Particulars: 10 µM unless noted.
For the next assay, the system named is EKVX NSCLC. Particulars: 10 µM.
In a further assay the test system is SN12C renal. Particulars: 10 µM unless noted.
Another assay concerns UO-31 renal. Particulars: 10 µM unless noted.
The next assay deals with TK-10 renal. Particulars: 10 µM unless noted.
In a further assay the test system is ACHN renal. Particulars: 10 µM unless noted.
The next assay has as its system CAKI-1 renal. Particulars: 10 µM unless noted.
In another assay the test system is A498 renal. Particulars: 10 µM unless noted.
Another assay concerns CCRF-CEM leukemia. Particulars: 10 µM.
For the next assay, the system named is MOLT-4 leukemia. Particulars: 10 µM unless noted.
A further assay has as its system SK-MEL-2 melanoma. Particulars: 10 µM unless noted.
The subject of another assay is SNB-75 CNS. Particulars: 10 µM unless noted.

Take `Nc1nc2cc(O)ccc2n2cc3c(F)cccc3c12`: the growth is 35.6% in the assay with HCT-15 colon; 20.7% with HT29 colon; 35.9% in the assay on SNB-19 CNS; 32.8% in the assay with U251 CNS; 42.2% with PC-3 prostate; 14.2% with SK-MEL-5 melanoma. For the same molecule, the growth with UACC-62 melanoma is 39%; with LOX IMVI melanoma it was 34.9%; in the assay with SK-MEL-28 melanoma, 20%; in the assay on EKVX NSCLC, 24.8%; with SN12C renal it was 47%; in the assay with UO-31 renal, 2.79% (active). Further, the growth in the assay with TK-10 renal is -12.5% (active); in the assay on ACHN renal, 18.9%; in the assay on CAKI-1 renal it was -12.1% (active); in the assay with A498 renal, 41.5%; in the assay with CCRF-CEM leukemia, 58.4%; in the assay with MOLT-4 leukemia it was 3.96% (active).
As for `O=c1[nH]c2cc(O)ccc2n2cc3c(F)cccc3c12`, the growth in the assay with HCT-15 colon is 38.7%; in the assay on HT29 colon, 46.2%; in the assay on SNB-19 CNS, 42.3%; in the assay with U251 CNS, 27.6%; in the assay on PC-3 prostate it was 46.4%; with SK-MEL-5 melanoma it was 8.21% (active). Moreover, the growth in the assay on UACC-62 melanoma is 39.8%; in the assay with LOX IMVI melanoma, 36.8%; in the assay on SK-MEL-28 melanoma it was 24.7%; in the assay with EKVX NSCLC, 25.2%; in the assay on SN12C renal it was 53.6%; in the assay with UO-31 renal it was 12%. In addition, the growth in the assay with TK-10 renal was 6.81% (active); with ACHN renal, 24.5%; in the assay with CAKI-1 renal, -8.76% (active); with A498 renal, 39.5%; in the assay on CCRF-CEM leukemia, 49%; with MOLT-4 leukemia, 6.71% (active).
`CC1CCCCC[N+]12CCCC2` (stereo not given): the growth in the assay on HCT-15 colon is 95.6%; in the assay with HT29 colon, 107%; in the assay on SNB-19 CNS it was 106%; in the assay with PC-3 prostate it was 93.4%; with UACC-62 melanoma it was 103%; in the assay with LOX IMVI melanoma it was 95.8%. For the same molecule, the growth is 109% with SK-MEL-28 melanoma; 101% in the assay on SK-MEL-2 melanoma; 101% in the assay with SN12C renal; 88.8% with UO-31 renal; 100% with TK-10 renal; 101% in the assay with ACHN renal. Moreover, the growth is 98.7% in the assay with CAKI-1 renal, 109% in the assay with A498 renal and 99.2% in the assay on MOLT-4 leukemia.
On to `COc1ccc(C(=O)N2N=C(c3ccc(Br)cc3)CC2c2cn(-c3ccccc3)nc2-c2ccccc2)cc1` (stereo not given), for which the growth in the assay with HCT-15 colon was 58.9%; in the assay with SNB-75 CNS it was 70.4%; with SNB-19 CNS, 65.3%; in the assay with U251 CNS it was 6.67% (active); with PC-3 prostate, 36.1%; with SK-MEL-5 melanoma, 92.3%. Further, the growth with UACC-62 melanoma was 74.7%; in the assay with LOX IMVI melanoma it was 44.5%; in the assay on SK-MEL-28 melanoma, 61.2%; in the assay with EKVX NSCLC, 78.5%; with SN12C renal, 58.9%; with UO-31 renal, 84.5%. The growth in the assay with ACHN renal is 87.8%; in the assay with CAKI-1 renal, 75%; with A498 renal, 89.1%; in the assay on CCRF-CEM leukemia it was 67.9%; in the assay with MOLT-4 leukemia, 46.1%.
For `C/C(=C\c1ccc2ccccc2c1)[N+](=O)[O-]`, the growth with HT29 colon is -9.28% (active); in the assay on SNB-75 CNS it was 78%; in the assay on SNB-19 CNS, 90.6%; in the assay on PC-3 prostate, 25.3%; with SK-MEL-5 melanoma, 71.3%; with UACC-62 melanoma it was 78.2%. In addition, the growth was -80.9% (active) with LOX IMVI melanoma; 37% with SK-MEL-28 melanoma; 4.49% (active) in the assay with SK-MEL-2 melanoma; 89.6% in the assay on SN12C renal; -80.1% (active) with UO-31 renal; -47% (active) in the assay with TK-10 renal. The growth is -74.1% (active) in the assay with ACHN renal; -79.2% (active) in the assay on CAKI-1 renal; 103% in the assay with A498 renal; -25.4% (active) with CCRF-CEM leukemia; -1.16% (active) in the assay with MOLT-4 leukemia.
`BrCCCOc1ccc(Oc2ccc(OCCCBr)cc2)cc1`: the growth was 93.3% with HCT-15 colon; 107% in the assay with HT29 colon; 92.5% with SNB-19 CNS; 88.1% in the assay with U251 CNS; 101% in the assay with PC-3 prostate; 97% in the assay on SK-MEL-5 melanoma. Further, the growth in the assay with UACC-62 melanoma was 94.5%; in the assay with LOX IMVI melanoma, 50.5%; with SK-MEL-28 melanoma, 99%; in the assay on SK-MEL-2 melanoma, 97.4%; in the assay on SN12C renal, 95.3%; with TK-10 renal it was 108%. The growth in the assay with ACHN renal was 120%; in the assay on CAKI-1 renal it was 112%; with A498 renal, 99.4%; in the assay with MOLT-4 leukemia, 96.4%.
For the molecule `CCCCCCCCCCCCc1ccc([N+](CC)(CC)CC)cc1`, the growth in the assay on HCT-15 colon is 96%; with HT29 colon it was 39.3%; in the assay on SNB-19 CNS it was 31.7%; in the assay on U251 CNS, 29.6%; with PC-3 prostate, 25.1%; with SK-MEL-5 melanoma it was -75.5% (active). The growth in the assay on UACC-62 melanoma was 11.1%; in the assay on LOX IMVI melanoma, 32.9%; in the assay on SK-MEL-28 melanoma, 28.9%; in the assay on SK-MEL-2 melanoma, 42.7%; in the assay on EKVX NSCLC, 41%; in the assay with UO-31 renal, 78.7%. The growth in the assay on TK-10 renal was 67.1%; in the assay on ACHN renal, 85%; in the assay on CAKI-1 renal, 88.7%; with A498 renal it was 60%; in the assay with CCRF-CEM leukemia, 33%; in the assay on MOLT-4 leukemia, 51.9%.
Regarding `COc1cc(-c2nc3c(c(C)nc4c3nnn4-c3ccccc3)c(=O)o2)cc(OC)c1OC`, the growth in the assay on HCT-15 colon is 113%; in the assay on HT29 colon it was 115%; in the assay with SNB-19 CNS it was 110%; in the assay with U251 CNS, 111%; with PC-3 prostate, 104%; in the assay on SK-MEL-5 melanoma, 106%. Further, the growth with UACC-62 melanoma is 102%; with LOX IMVI melanoma it was 101%; in the assay with SK-MEL-2 melanoma, 107%; in the assay with EKVX NSCLC it was 115%; with SN12C renal, 102%; with UO-31 renal, 87.9%. Also, the growth in the assay with TK-10 renal is 104%; in the assay on ACHN renal it was 103%; with CAKI-1 renal, 94.8%; in the assay on A498 renal, 61.1%; in the assay on CCRF-CEM leukemia it was 96.2%; in the assay on MOLT-4 leukemia, 102%.
With `COC(=O)[C@@H]1[C@H](O)[C@H](C)[C@H](O)[C@H](C)/C=C\C=C(C)C(=O)Nc2c(C)c(OC(C)=O)c3c(c2O)C(=O)C(C)=C2OCOC(=C23)C(C)=C[C@@](C)(O)[C@H](O)[C@@H](C)[C@H]1OC(C)=O`, the growth was 118% with HCT-15 colon; 110% in the assay with HT29 colon; 113% with SNB-19 CNS; 111% in the assay with U251 CNS; 103% in the assay on SK-MEL-5 melanoma; 113% in the assay on UACC-62 melanoma. Further, the growth in the assay with LOX IMVI melanoma was 104%; in the assay with SK-MEL-28 melanoma it was 138%; in the assay with SK-MEL-2 melanoma, 8.13% (active); with EKVX NSCLC it was 112%; in the assay on SN12C renal it was 112%; with UO-31 renal it was 101%. The growth in the assay with TK-10 renal is 73.5%; in the assay on ACHN renal, 122%; in the assay with CAKI-1 renal, 116%; in the assay on A498 renal, 141%; in the assay on CCRF-CEM leukemia it was 99.3%; with MOLT-4 leukemia it was 87.6%.
